Screening data as filed in PubChem BioAssay.
Shown are actives, neighbours in structure and some others; about 11% of the full set was active somewhere.
NS1 inh: blocks influenza NS1 protein function; 270,000 compounds, 0.4% hits; Potency, µM (series often up to 46.1 µM), for the others: at the highest dose activity, positive = more growth; calls by dose curve; further: actives are rising curves; nearly all actives have a fitted effect of over 50% in size
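Recovery from NS1-induced slow growth read by OD600 in budding yeast switched to galactose assay medium (pH 6.0, -URA) at 1:100 dilution. Compound 23 nl per well; the matching strain lacking NS1 serves as control.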
AMA1-RON2 inh: disrupts binding of P. falciparum AMA1 to RON2; AlphaScreen AMA1-biotinylated RON2 peptide binding; 360,000 compounds, 0.2% hits; Potency, µM (top dose mostly 58.2 µM), for the others: at the top dose activity change, negative = inhibition, most hits filed as inhibitors;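 further: 0% = vehicle wells and -100% = peptide control; nearly all actives have a fitted effect of over 45% in size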
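AMA1 (3D7) with his tag at 25 nM final met compounds first, then biotinylated RON2 peptide at 25 nM; detection used donor plus acceptor beads, 10 µg/mL apiece, read by AlphaScreen after 30 min at room temperature.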
Pf growth 96h: inhibits malaria parasite growth, 96 h; 320,000 compounds, 6.9% hits; Potency, µM (series often up to 28.7 µM), inactives show at the highest dose activity change, negative = inhibition, usual class: inhibitors; P. falciparum luciferase reporter growth, 96 h; AID 504834; further: on the % scale 0 is the no-effect control and ±100 the full control effect
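Erythrocytes infected with luciferase-expressing P. falciparum were dispensed at 2% hematocrit and 0.05% parasitemia (final), then incubated with compounds 96 hours at 37 C in 5% CO2. Luminescence after detection reagent addition reported growth.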
Sm TGR block: inhibitors of Schistosoma mansoni thioredoxin glutathione reductase; Potency, µM (titrated, usually from 114 µM), without a hit: at the top dose activity change, negative = inhibition, actives largely listed as inhibitors; Q962Y6; purified TGR, DTNB reduction, TNB absorbance 405 nm; 360,000 compounds, 3% hits; further: on the % scale 0 is the no-effect control and ±100 the full control effect; nearly all actives have a fitted effect of over 60% in size
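First, TGR (20 nM dispensed) and NADPH were mixed with compound. Second, a 15 min room-temperature incubation followed. Third, further NADPH and then DTNB were added to start the reaction. Finally, TNB absorbance was monitored kinetically.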
Pf growth 48h: inhibits P. falciparum growth in the first generation, 48 h. 310,000 compounds, 5.9% hits. P. falciparum luciferase growth in erythrocytes, 48 h. Potency, µM (highest dose often 28.7 µM), for inactives: at the highest dose activity change, negative = inhibition, hits mostly inhibitors; further: on the % scale 0 is the no-effect control and ±100 the full control effect
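Cell-based growth assay: transgenic P. falciparum expressing firefly luciferase, cultured in red cells within RPMI 1640 containing 0.5% w/v Albumax, 24 mM bicarbonate and gentamycin. A drop in luciferase activity indicates inhibition.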
An asterisk follows results filed as active; ? = inconclusive; . = no result given; [ ] = remark or other dose. Unless noted, the call rests on the fitted dose curve; in most records, active means well fitted curve in the direction sought with a large enough effect; inconclusive means small, poorly fitted or top-dose-only effect, or another doubt; inactive means no such curve, though single readings can be large; an effect the other way counts as inactive or inconclusive. Potency means the concentration at half of the fitted maximal effect.

SMILES	NS1 inh	AMA1-RON2 inh	Pf growth 96h	Sm TGR block	Pf growth 48h
COc1ccccc1S(=O)(=O)Cc1ccc(C(=O)N2CCN(c3cccc(Cl)c3)CC2)o1	23.5%	-14.5%	3.8%	-19.5%	11.7µM*
COc1cc(CCC(=O)N2CCN(c3ncccn3)CC2)cc(OC)c1OC	.	2.8%	-21.1%[5.75 µM]	-10.9%	-5.9%
CCOc1ccc(S(=O)(=O)NCCc2c(C)[nH]c3c(Cl)cccc23)cc1C	.	.	.	12.4%	.
CC(=O)CCc1oc2ccccc2c1-c1ccccc1	-6.5%	3.3%	-1.0%	-25.8%	0.2%
O=C(NCc1ccco1)c1ccc(S(=O)(=O)N2CCCCC2)cc1	-0.3%	-3.6%	27.7%	11.7%	-0.1%
Oc1ccc(/C=N/Nc2cc(N3CCOCC3)nc(N3CCOCC3)n2)cc1	.	-9.9%	.	.	.
COC(=O)C1=C(c2ccc(OC)c(OC)c2)C[C@@H]2CC[C@H]1N2C(=O)N1CCc2cc(OC)c(OC)cc2C1	.	-3.6%	?	-16.8%	?
O=C(Nc1ccc(C2=NCCN2)cc1)c1ccc(C(=O)Nc2ccc(C3=NCCN3)cc2)c([N+](=O)[O-])c1	-42.0%	?	0.147µM*	2.5%	0.37µM*
Cc1nn(-c2ccccc2)c(C)c1C(=O)OCC(=O)NCc1ccco1	-5.0%	14.0%	24.3%	17.8µM*	-1.4%
Cc1ccc2nc(NC(=O)C3CCCN(S(=O)(=O)c4cccnc4)C3)sc2c1 (stereo unspecified)	-67.1%	-0.7%	8.2%	-9.6%	13.1µM*
O=C(Nc1cccc(C(F)(F)F)c1)N1CC2CCCN2c2ccccc21 (stereo unspecified)	.	.	.	-15.4%	.
CC(=O)Nc1ccc(N(C(=O)CNC(=O)c2ccco2)C(C(=O)NC2CCCC2)c2ccco2)cc1 (stereo unspecified)	-2.8%	21.5%	8.9%	-7.3%	12.0%
Cc1ccccc1OCC(=O)N/N=C/c1ccc2c(c1)OCCO2	-20.4%	-3.1%	2.62µM*	-22.9%	-1.1%
CC1C2CCC3C4CC=C5CC(N(C)C)CC[C@@]5(C)C4CC[C@@]32CN1C (stereo partly specified)	.	.	?	.	15.1µM*
CCN(CC)CCN(Cc1cc2cc3c(cc2[nH]c1=O)OCO3)C(=S)NCc1ccco1	5.3%	-2.8%	6.57µM*	-6.6%	-4.3%
CCOC(=O)c1ccoc1CSCc1ccc(C(=O)OC)o1	-48.8%	12.5%	-0.6%	28.2µM*	0.0%
COc1ccccc1NS(=O)(=O)c1ccc(C(=O)NCC(c2ccc(F)cc2)N2CCOCC2)cc1 (stereo unspecified)	.	2.6%	.	.	.
O=C(O)CC(CNS(=O)(=O)c1ccccc1)c1ccccc1 (stereo unspecified)	3.4%	0.0%	10.4µM*	8.2%	19.0%
CCOc1cc(/C=C/C(=O)NCCc2ccc(S(N)(=O)=O)cc2)ccc1OCC(C)C	-9.9%	0.0%	0.657µM*	0.9%	?
COCC(C)NCc1cccc(OC)c1OC (stereo unspecified)	-21.9%	-16.1%	48.8%	25.3%	54.7%
CCS(=O)(=O)N1CCN(c2ccc([N+](=O)[O-])c(NCc3cccnc3)c2)CC1	1.4%	-3.3%	70.2%	2.8%	-4.9%
CCc1cc(=O)oc2cc(C)c(CN3CCCC(C)C3)c(O)c12 (stereo unspecified)	5.6%	18.9µM*	?	?	2.08µM*
CN(C)c1ccc(NC(=S)NC(=O)/C=C/c2ccco2)cc1	.	5.5%	?	-16.2%	17.6%
COc1ccc([N+](=O)[O-])cc1/C=N/NC(=O)CNC(=O)c1cccc(F)c1	-10.0%	62.1%	1.85µM*	3.7%	26.4%
CCOc1ccc(C2OC(=O)Cc3cc(OC)c(OC)cc32)cc1 (stereo unspecified)	4.2%	8.4%	1.17µM*	-14.7%	?
SMILES	NS1 inh	AMA1-RON2 inh	Pf growth 96h	Sm TGR block	Pf growth 48h
CCc1cc(=O)oc2cc(OC(=O)CN3C(=O)NC4(CCCC4)C3=O)ccc12	-11.5%	-14.1%	4.5%	?	8.5%
COCCn1c(SCC(=O)Nc2cccc(OC)c2)nnc1-c1ccccc1	6.2%	7.8%	2.33µM*	0.8%	-1.8%
Cc1ccc(S(=O)(=O)N2CCN(C(=O)c3cc(C4CC4)nc4c3cnn4C(C)C)CC2)cc1	.	-9.9%	2.62µM*	4.0%	13.1µM*
COc1cc2c(cc1OC)C1O[C@](CCCCN3C(=O)c4ccccc4C3=O)(C2)OC2=C1C(=O)c1ccccc1C2=O	24.3%	.	0.338µM*	3.98µM*	?
CCC(C(=O)O)N1C(=O)C2CCCCC2C1=O (stereo unspecified)	-4.0%	0.4%	5.5%	13.4%	15.9%
O=[N+]([O-])c1cccc(/C=N/Nc2nc(C(Cl)(Cl)Cl)nc3ccccc23)c1	4.1%	5.6%	?	-3.3%	1.04µM*
Cc1ccc(S(=O)(=O)n2ccc3c(OCCOCCNCc4ccc(F)cc4)cccc32)cc1	14.0%	-12.2%	10.4µM*	-1.1%	9.28µM*
O=C(Nc1ccc(F)cc1)Nc1ccc(S(=O)(=O)N2CCCC2)cc1	.	-3.3%	7.38µM*	-12.0%	13.1µM*
COc1ccc(S(=O)(=O)N(CC(=O)NC(C)c2ccccc2)c2ccc(C)cc2)cc1OC (stereo unspecified)	.	.	.	-0.7%	.
CCc1noc(C)c1C(=O)NNC(=O)COc1ccc(C)c(C)c1	.	39.7%	18.6%	-11.9%	-10.4%
COc1ccc(S(=O)(=O)N(C)c2ccc(C(=O)N3CCCC3)cc2)cc1OC	-29.3%	4.4%	7.2%	-11.7%	-6.6%
COCc1ccc(C(=O)N2CCCCC2C(=O)Nc2ccc(-n3nc(C)cc3C)cc2)o1 (stereo unspecified)	4.1%	10.6%	11.7µM*	-32.2%	-11.4%
COc1ccc(NS(=O)(=O)c2ccc3oc(SC(C)C(N)=O)nc3c2)cc1 (stereo unspecified)	8.9%	17.3%	4.65µM*	2.8%	2.33µM*
C=CCN(CC=C)c1nc2ccccc2nc1C(C#N)C(=O)OCCOC (stereo unspecified)	-55.9%	0.8%	6.57µM*	?	10.4µM*
Cc1c(NC(=O)COC(=O)/C=C/c2cccc(Cl)c2)c(=O)n(-c2ccccc2)n1C	.	-0.5%	2.7%	2.0%	-14.4%
COc1cccc(C(=O)NC(=NCCc2c[nH]c3ccc(OC)cc23)Nc2nc(C)cc(C)n2)c1	.	.	.	45.7%	.
O=C(NCc1ccccn1)Nc1ccccc1	-0.3%	-5.7%	-17.4%	20.0%	103.1%
COC(=O)CCCNC(=O)CC1C(=O)NCCN1Cc1ccoc1 (stereo unspecified)	0.3%	-2.1%	13.1µM*	44.7µM*	32.4%
COc1ccc(CN2C(=O)c3ccccc3C2c2nnnn2-c2ccc3c(c2)OCCO3)cc1 (stereo unspecified)	.	1.6%	.	.	.
Cc1ccc(N2C(=O)[C@@H]3[C@H](C2=O)[C@H]2C=C(C(=O)c4ccccc4)C=CN2[C@@H]3C(=O)c2ccc(Cl)cc2)cc1	?	2.6%	?	39.8µM*	?
COc1ccccc1CNC(=O)CN(c1ccc(C)cc1)S(=O)(=O)c1c(C)nn(C)c1C	-9.6%	-4.6%	4.15µM*	-17.3%	?
O=[N+]([O-])c1cccc(/C=C2\CCc3cnn(C4CCS(=O)(=O)C4)c32)c1 (stereo unspecified)	.	-0.5%	.	.	.
COc1cccc(CNC(=O)c2cc(C3CC3)nc3c2cnn3C(C)C)c1	.	2.7%	3.29µM*	-1.5%	4.65µM*
